The campaign covered roughly 340,000 compounds. About 2,100 (0.62%) were called active. Not all results are given here. Potency and affinity values are given separately. Unmarked numbers belong to inactive results.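 The calls were made as follows: active = first-screen hits whose inhibition reached a set limit at any dose in the follow-up dose series; inconclusive = inhibition above the set first-screen limit but never retested; inactive = the rest.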

Rac GTPase-activating protein 1 (Homo sapiens), sequence (Q9H0H5 whole entry, looked up): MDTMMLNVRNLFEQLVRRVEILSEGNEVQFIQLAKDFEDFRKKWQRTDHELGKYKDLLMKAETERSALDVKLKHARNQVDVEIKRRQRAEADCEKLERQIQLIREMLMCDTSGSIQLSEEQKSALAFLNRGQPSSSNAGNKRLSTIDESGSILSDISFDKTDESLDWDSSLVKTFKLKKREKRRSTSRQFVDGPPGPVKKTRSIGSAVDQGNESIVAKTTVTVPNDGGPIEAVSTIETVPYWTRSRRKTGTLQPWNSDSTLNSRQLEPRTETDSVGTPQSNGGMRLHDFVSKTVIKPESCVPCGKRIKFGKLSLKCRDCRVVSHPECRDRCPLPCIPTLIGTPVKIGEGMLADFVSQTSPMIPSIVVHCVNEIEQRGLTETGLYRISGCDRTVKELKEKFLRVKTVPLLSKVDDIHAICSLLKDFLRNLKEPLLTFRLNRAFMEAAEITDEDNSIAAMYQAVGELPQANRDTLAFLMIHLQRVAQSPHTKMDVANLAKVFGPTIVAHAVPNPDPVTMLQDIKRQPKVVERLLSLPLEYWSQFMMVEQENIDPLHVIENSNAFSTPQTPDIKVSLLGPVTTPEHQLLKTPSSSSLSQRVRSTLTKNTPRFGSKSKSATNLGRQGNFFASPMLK

The assay concerns the target Rac GTPase-activating protein 1 (Homo sapiens) (UniProt Q9H0H5). Description: MgcRacGAP GTPase-activating activity inhibitors, confirmation, biochemical, ADP Hunter fluorescence, primary and confirmatory (AID 624330).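 Also: fluorescence reports GDP produced by GAP-driven GTP hydrolysis.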 The following applies: MgcRacGAP-stimulated Rac1 GTP hydrolysis, at 30 µM, stronger effect = higher value, GST-tagged Rac1 F28L mutant substrate.
On to `Cc1ccc(NC(=O)c2csc(-c3ccccc3)c2C)cc1`, for which the inhibition is 9.66%.

Turning to `CCOC(=O)c1c(C)[nH]c(C(=O)CN2CCOCC2)c1C`, the inhibition is 2.51%.

As for `CCOC(=O)c1c(C)[nH]c(C(=O)N2CCN(CC)CC2)c1C`, the inhibition is 2.01%.

For `COC(=O)c1cc(OC)c(OC)cc1NC(=O)c1cc(OC)cc(OC)c1`, the inhibition was -0.7%.

As to `CCOc1ccccc1N1CCN(Cc2ccco2)CC1`, the inhibition was 14.9%.

Take `CCOc1ccccc1N1CCN(C(=O)CC(C)(C)C)CC1`: the inhibition was -0.74%.

Take `CCC(=O)c1cn(CC(=O)Nc2cc(C)ccc2C)c2ccccc12`: the inhibition was 13.6%.

`O=C(CNC(=O)c1ccc(Br)o1)NNC(=O)c1ccccc1O`: the inhibition was 6.63%.

For the compound `CCOc1cc(CNc2ccc3c(c2)OCCO3)cc(Br)c1OC`, the inhibition is 23.8%.

Turning to `CCOc1cc(C(=O)Nc2ccc(N3CCOCC3)cc2)cc(Br)c1OC`, the inhibition is 2.59%.

For the compound `CCOc1c(Cl)cc(CNc2ccc(N3CCCC3)cc2)cc1OC`, the inhibition was 36.9%.

With `COc1cc(CC(=O)Nc2ccc(N3CCOCC3)cc2)cc(OC)c1OC`, the inhibition was 4.24%.

For `CCOc1cc(CNc2ccccc2)cc(Br)c1OCC(=O)NC(C)(C)C`, the inhibition was 6.03%.

With `COc1cc(CNc2ccc(N3CCCC3)cc2)cc(Cl)c1OC`, the inhibition is 1.89%.

For the compound `CCOc1cc(CNc2ccc3c(c2)OCCO3)cc(Br)c1OCC`, the inhibition is 30%.

`CCOc1cc(CNc2ccc(Br)cc2)cc(Br)c1OCC(=O)NC(C)(C)C`: the inhibition is -3.09%.

Regarding `COCCNC(=O)/C(C#N)=C/c1ccc(O)cc1`, the inhibition is 15.1%.

For `CC(C)CCc1noc(CN2CCC(C(=O)N3CCOCC3)CC2)n1`, the inhibition is 7.77%.

Take `Cc1cccc(C2NS(=O)(=O)N=C2N)c1` (stereo not drawn): the inhibition is 4.81%.

Regarding `NC(=O)c1c(NC(=O)C2c3ccccc3Oc3ccccc32)sc2c1CCCCC2`, the inhibition was 10.9%.

For the compound `Oc1c(C=C2N=c3ccccc3=N2)sc(=S)n1-c1ccc2ccccc2c1`, the inhibition is 9.34%.

For `O=C(CN(c1ccccc1)S(=O)(=O)c1ccccc1)Nc1ccc(F)cc1`, the inhibition was -5.62%.

Turning to `Cc1ccc(NC(=O)c2ccccc2F)cc1S(=O)(=O)N1CCCCCC1`, the inhibition was -2.21%.

Regarding `CCn1c(CSc2nc3ccccc3s2)nnc1SCC(=O)c1ccc(Cl)cc1`, the inhibition was -0.25%.

For `CCn1c(CSc2nc3ccccc3s2)nnc1SCC(=O)c1ccc(O)cc1O`, the inhibition is 6.52%.

With `COc1ccccc1N(CC(=O)NCC1CCCO1)C(=O)CCC(=O)Nc1cc(C)on1` (stereo not drawn), the inhibition was 2.95%.

For `COc1ccc(-c2noc(CN(C)Cc3ccccc3)n2)cc1`, the inhibition is 15.4%.

As to `O=C(CCSCc1ccccc1Cl)NC1CCCCC1`, the inhibition was 5.37%.

As to `COc1ccccc1Nc1ccc(N)cc1`, the inhibition is 10.5%.

`COc1ccccc1Nc1ccc(NS(=O)(=O)c2ccc(C(C)=O)cc2)cc1`: the inhibition was 23.2%.

On to `O=P(c1ccccc1)(c1ccccc1)c1cc(S(=O)(=O)O)ccc1O`, for which the inhibition is 5.95%.

Consider `O=Nc1c(O)ccc2cc(S(=O)(=O)O)ccc12`, for which the inhibition was 13.3%.

`Nc1cc(S(=O)(=O)O)cc2ccc(S(=O)(=O)O)cc12`: the inhibition was 6.2%.

Turning to `O=C(O)c1cc2cc(S(=O)(=O)O)ccc2cc1O`, the inhibition is 6.33%.

Take `Nc1ccc2c(O)cc(S(=O)(=O)O)cc2c1`: the inhibition is 19.4%.

With `Nc1cccc2cc(S(=O)(=O)O)ccc12`, the inhibition was 20.9%.

For the compound `CCc1ccccc1NC(=O)c1ccc(NCCc2ccccc2)c([N+](=O)[O-])c1`, the inhibition is 10.6%.

Turning to `C/C(=N\NC(=O)c1cccs1)C(C)(C)C`, the inhibition is -0.86%.

Consider `O=C(Nc1cccc(F)c1)Nc1ccnn1C1CCN(C(=O)c2ccccn2)CC1`, for which the inhibition is 4.39%.

Turning to `CC1CCCCC1NC(=O)c1ccco1` (stereo not drawn), the inhibition is 0.81%.

On to `COc1cccc(Oc2ccc3nnc(C(F)(F)F)n3n2)c1`, for which the inhibition is -1.34%.

As to `C[C@@H](O)CNC(=O)c1[nH]cnc1C(=O)Nc1cccc(Cl)c1`, the inhibition was 16.2%.

Take `Nc1ccccc1-c1n[nH]c(=S)s1`: the inhibition was 25.6%.

As for `CCN(c1ccc(OC)cc1)S(=O)(=O)c1nnc(NC(=O)C(C)C)s1`, the inhibition is 3.54%.

For the compound `O=C(O)c1ccccc1C(=O)c1ccc(-c2ccccc2)cc1`, the inhibition was 8.16%.

On to `CCN1CCN(c2ccc(S(=O)(=O)N3CCOCC3)cc2NC(=O)c2ccccc2SC)CC1`, for which the inhibition was 3.45%.

Consider `CCC(=O)Nc1cc(-c2nn(C)c(=O)c3ccccc23)ccc1OC`, for which the inhibition was 5.48%.

Turning to `O=C(COc1ncnc2cc([N+](=O)[O-])ccc12)NCCc1ccc(Cl)cc1`, the inhibition is -7.58%.

Take `Cc1ccc(NC(=O)c2cc(NC(=O)c3ccco3)ccc2N2CCOCC2)cc1Cl`: the inhibition was -19.1%.

Turning to `Nc1ccc(C(=O)Nc2ccc3c(O)cc(S(=O)(=O)O)cc3c2)cc1`, the inhibition was 14.1%.

Regarding `Cc1ccc(S(=O)(=O)Nc2ccc(O)c(S(=O)(=O)c3ccc(C)cc3)c2)cc1`, the inhibition is 6.97%.

Take `O=S(=O)(O)c1cccc2cccc(Nc3ccccc3)c12`: the inhibition was 13.4%.

As for `O=S(=O)(c1ccccc1)c1cc(O)ccc1O`, the inhibition is 6.16%.

With `Cc1cc(=O)oc2cc(Nc3ccccc3)ccc12`, the inhibition is 6.98%.

Turning to `CC(=O)Nc1ccc2c(O)cc(S(=O)(=O)O)cc2c1`, the inhibition is 6.64%.

With `CCCN(CCC)C(=O)C1CCCN(S(=O)(=O)c2ccc3c(c2)oc(=O)n3C)C1` (stereo not drawn), the inhibition was 7.01%.

As to `O=C(COC(=O)Cc1ccc(Br)cc1)NC1CC1`, the inhibition is 4.98%.

Take `O=C(COc1ccc(Cl)cc1)N(Cc1ccccc1)c1nc(-c2ccccc2)cs1`: the inhibition is 9.03%.

As to `O=c1n(-c2ccccc2)c(=O)n2n1CCCC2`, the inhibition was -0.32%.

For the compound `CCCCN(CC)CCCNC(=O)CC1Oc2ccccc2NC1=O` (stereo not drawn), the inhibition is 0.11%.

`CCOc1ccccc1C(C(=O)NC1CCCC1)N(Cc1ccco1)C(=O)CNC(=O)c1ccco1` (stereo not drawn): the inhibition is 5.39%.

`O=C(CN1c2ccccc2Sc2ccccc21)NNC(=S)Nc1ccc(Cl)cc1`: the inhibition was 15.4%.

For `CCOC(=O)C(CO)(NC(C)=O)C(=O)OCC`, the inhibition is 3.77%.

Values taken from PubChem BioAssay AID624330 (Southern Research Specialized Biocontainment Screening …, 2012).
